Results as given in PubChem BioAssay (Tox21).
Results filed as inconclusive are left out. Active and inactive are the calls of the source. Unless noted, calls follow the shape of the dose curve; as a rule, active = well fitted curve in the direction sought with a large enough effect in the repeat runs; inconclusive = weak or mixed curves; inactive = no such curve, though single readings can be large; an effect the other way counts as inactive or inconclusive.

Assays:
[1] = qHTS assay to identify small molecule antagonists of the estrogen receptor alpha (ER-alpha) signaling pathway using the BG1 cell line in the presence of 0.1 nM 17-beta-estradiol - cell viability counter screen (AID 1259241); also: nearly all actives have a fitted effect of over 40% in size
In short: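 Cytotoxicity counter-screen: live-cell protease activity measured by fluorescence (30 min reagent step) in the same wells. Cells were VM7Luc4E2 with endogenous ER-alpha and ERE-driven luciferase, treated 22 hr at 37C alongside 0.1 nM 17beta-estradiol final.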

[2] = qHTS assay to identify small molecule antagonists of the androgen receptor (AR) signaling pathway using the MDA cell line in the presence of 0.5 nM R1881 - cell viability counter screen (AID 1259242); also: nearly all actives have a fitted effect of over 45% in size
In short: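 Concentration-response screen of compounds for toxicity in MDA-kb2 reporter cells: 16 hr at 37C with 0.5 nM R1881, endpoint live-cell protease fluorescence measured in the reporter wells.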

[3] = qHTS assay to identify small molecule HDAC inhibitors (AID 1259364);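 also: wild-type HCT-116 cells with endogenous class I/II HDAC activity; top concentration of the series differs between compounds; nearly all actives have a fitted effect of over 45% in size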
In short: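 Screening used wild-type human colon HCT-116 cells incubated overnight, dosed with compounds for 2 hours, and assayed with a homogeneous luminogenic HDAC I/II reagent for 30 minutes at room temperature.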

[4] = qHTS assay to identify small molecule HDAC inhibitors - cell viability counter screen (AID 1259365); also: series mostly up to about 92 µM; nearly all actives have a fitted effect of over 50% in size
In short: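 CellTiter-Glo luminescence (30 min, room temperature) reported viability after a 2 h compound exposure at 37 C. Cells: wild-type HCT-116, 1,500 per well, seeded the night before.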

[5] = qHTS assay to identify small molecule agonists of the sonic hedgehog signaling (Shh) pathway - cell viability counter screen (AID 1259366); also: nearly all actives have a fitted effect of over 50% in size
In short: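 Cytotoxicity counter screen: CellTiter-Fluor reagent added after 23 h compound exposure, then 1 h at 37C and fluorescence read. Cells were 3T3 Gli1-Luc, seeded 2,000 per well and dosed 4 h post-plating.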

[6] = qHTS assay to identify small molecule antagonists of the sonic hedgehog signaling (Shh) pathway - cell viability counter screen (AID 1259367); also: nearly all actives have a fitted effect of over 55% in size
In short: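 Conditioned medium drove Shh signaling in 3T3 Gli1-Luc cells exposed to compounds at 37C and 5% CO2. Viability was determined from CellTiter-Fluor fluorescence, with reagent incubated 1 hr after 23 hr of treatment.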

[7] = qHTS assay to identify small molecule agonists of the sonic hedgehog signaling (Shh) pathway (AID 1259368; calls by dose curve; also: nearly all actives have a fitted effect of over 15% in size; also: potency is read from the fitted curve at half-maximal effect)
In short: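 Hedgehog pathway agonism scored by increased firefly luciferase luminescence in 3T3Gli1-Luc cells treated 24 hr at 37 C; detection used a 30 min room-temperature reagent incubation.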

[8] = qHTS assay to identify small molecule phospholipidosis (PLD) inducers (AID 1259344; active = well fitted curve in the direction sought with a large enough effect; an effect the other way counts as inactive or inconclusive)
In short: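 After 4 h attachment on collagen I, HepG2 cells were dosed with compound alongside LipidTOX Red, kept 24 h at 37 C, fixed, and imaged for lamellar phospholipid pits.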

[9] = target: Estrogen receptor (Homo sapiens) (UniProt P03372); test: qHTS assay to identify small molecule antagonists of the estrogen receptor alpha (ER-alpha) signaling pathway using the BG1 cell line in the presence of 0.1 nM 17-beta-estradiol (AID 1259244); also: nearly all actives have a fitted effect of over 50% in size
Sequence of Estrogen receptor (Homo sapiens) (P03372 whole entry, looked up): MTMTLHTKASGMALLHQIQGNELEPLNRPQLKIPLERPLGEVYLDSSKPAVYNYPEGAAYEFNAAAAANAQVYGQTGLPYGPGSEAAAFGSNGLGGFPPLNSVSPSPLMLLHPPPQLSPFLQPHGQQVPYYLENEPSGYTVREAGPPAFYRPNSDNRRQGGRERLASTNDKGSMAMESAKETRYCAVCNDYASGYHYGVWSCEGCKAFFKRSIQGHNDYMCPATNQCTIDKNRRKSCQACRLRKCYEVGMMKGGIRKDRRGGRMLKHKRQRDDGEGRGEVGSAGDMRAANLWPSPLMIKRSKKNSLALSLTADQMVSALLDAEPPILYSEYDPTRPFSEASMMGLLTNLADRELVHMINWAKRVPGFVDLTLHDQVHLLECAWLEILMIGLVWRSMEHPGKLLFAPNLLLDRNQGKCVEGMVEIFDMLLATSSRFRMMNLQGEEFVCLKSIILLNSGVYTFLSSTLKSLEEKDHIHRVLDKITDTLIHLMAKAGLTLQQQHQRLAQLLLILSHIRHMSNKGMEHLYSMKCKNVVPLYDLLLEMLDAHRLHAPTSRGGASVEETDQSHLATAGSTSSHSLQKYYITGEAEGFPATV
In short: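 Compounds were tested against 0.1 nM (final) 17beta-estradiol in VM7Luc4E2 cells, which express full-length ER-alpha and an ERE-luciferase reporter; luminescence was recorded following 22 h exposure.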
% is scaled to controls: 0 for no effect and ±100 for the full control effect.

NC(=O)C(Cl)Cl
inactive: Potency [1] | Potency [2] | Potency [3] | Potency [4] | Potency [5] | Potency [6] | Potency [7]

CN
inactive: Potency [1] | Potency [2] | Potency [3] | Potency [4] | Potency [5] | Potency [6] | Potency [7]

Oc1ccc2[nH]cc(CCCCN3CC=C(c4ccccc4)CC3)c2c1
inactive: Potency [1] | Potency [2] | outcome [8] | Potency [3] | Potency [6] | Potency [7]

CCN(CC)Cc1nccn1-c1ccc([N+](=O)[O-])cc1C(=O)c1ccccc1Cl
inactive: Potency [1] | Potency [2] | PLD induction [8] 0.825% [at 7.66 µM] | Potency [3] | Potency [4] | Potency [7]

c1ccc2nc(N3CCNCC3)ccc2c1
inactive: Potency [1] | Potency [2] | outcome [8] | Potency [3] | Potency [4] | Potency [6] | Potency [7]

CCCCCCC[CH2][Sn]([Cl])([Cl])[CH2]CCCCCCC
inactive: Potency [1] | Potency [2] | Potency [3] | Potency [4] | Potency [5] | Potency [6]

CC(=O)[O-].CC(=O)[O-].O.O.O.[Pb+2]
inactive: Potency [1] | Potency [2] | Potency [3] | Potency [4] | Potency [5] | Potency [6] | Potency [7]

CC(=O)O.CC(=O)O.CC(=O)O.CC(=O)O.CC(=O)O.CC(=O)O.CC(=O)O.O.O.[Cr].[Cr].[Cr]
inactive: Potency [1] | Potency [2] | Potency [3] | Potency [4] | Potency [5] | Potency [6] | Potency [7]

CC(=O)[O-].CC(=O)[O-].O.O.[Zn+2]
inactive: Potency [1] | Potency [2] | Potency [3] | Potency [4] | Potency [5] | Potency [6] | Potency [7]

Brc1ccc(Oc2ccc(Br)cc2Br)c(Br)c1
inactive: Potency [1] | Potency [2] | Potency [9] | Potency [4] | Potency [5] | Potency [6] | Potency [7]

COC(=O)c1ccccc1S(=O)(=O)NC(=O)Nc1nc(C)nc(OC)n1
inactive: Potency [1] | Potency [2] | Potency [3] | Potency [4] | Potency [5] | Potency [6] | Potency [7]

CCCCn1cc[n+](C)c1.[Cl][Fe-]([Cl])([Cl])[Cl]
inactive: Potency [1] | Potency [2] | Potency [3] | Potency [4] | Potency [6] | Potency [7]

O.O.O.O.O.O.O.O=S(=O)([O-])[O-].[Co+2]
active: Potency [7] 61.5 µM
inactive: Potency [1] | Potency [2] | Potency [3] | Potency [4] | Potency [6]

CNC(=O)O/N=C(\C)C(C)S(C)(=O)=O (configuration not stated)
inactive: Potency [1] | Potency [2] | Potency [3] | Potency [4] | Potency [5] | Potency [7]
